Source: PubChem (National Center for Advancing Translational Sciences (NCATS))
A selection: hits, their analogues and other compounds. The true share with any hit is near 18%.
CtBP-E1A blk = qHTS Assay for Inhibitors of the CtBP/E1A Interaction | AID 651724, 2012 | AlphaScreen GST-E1A/His-CtBP binding, 1536-well; hits give low values | activity change, % (no concentration beside the values) | CtBP / adenovirus E1A interaction (AlphaScreen) | actives 0.49% (n = 340,000); in the data active means activity change below about -65%; inconclusive means mostly about -30% to -63%
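AlphaScreen with 125 nM GST-E1A and 125 nM His-CtBP (5X stocks) in Tris pH 8.0, 300 mM NaCl, BSA, Tween 20, TCEP. Compounds preincubated 2 h at 37 deg C, then glutathione donor/nickel acceptor beads added for 1 h at 37 deg C in dark.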
IL1B secr inh = qHTS for Inhibitors of Inflammasome Signaling: IL-1-beta AlphaLISA Primary Screen; THP-1 LPS/ATP IL-1B secretion, AlphaLISA, 16 h; hits give low values; activity change, % at 57.5 µM; actives 4.7% (n = 360,000); AID 743279, 2014; in the data active means activity change below about -50%; inconclusive means mostly about -30% to -49%
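Secreted IL-1B measured by AlphaLISA bead assay after 16 h compound exposure of THP-1 cells; compounds (final up to 57.5 uM) added 1 h before LPS (250 ng/mL) and ATP (1.25 mM) stimulation; lower signal means less secretion.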
TDP1 cell noCPT = qHTS for Inhibitors of human tyrosyl-DNA phosphodiesterase 1 (TDP1): qHTS in cells in absence of CPT | actives 15% (n = 420,000) | AID 686978, 2013 | Potency, µM (highest dose often 46.2 µM), actives largely listed as inhibitors | DT40 Tdp1-/- hTDP1 cells, no CPT, ATP luminescence, 48 h; further: nearly all actives have a fitted effect of over 55% in size
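Luminescent ATP content (CellTiter-Glo) served as the growth readout. Knockout chicken DT40 cells expressing human TDP1 were exposed to compounds without camptothecin for a minimum 48 hr at 37 °C.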
Six1-Eya2 inh = qHTS Assay for Inhibitors of the Six1/Eya2 Interaction; activity change, % (test concentration not listed); Homeobox protein SIX1 (Homo sapiens) + Protein phosphatase EYA2 (Homo sapiens), …; AID 651725, 2012; actives 0.56% (n = 360,000); AlphaScreen GST-Six1/His-Eya2 binding, biochemical; hits give low values; in the data active means activity change below about -65%; inconclusive means mostly about -30% to -63%
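Compounds are tested against tagged Six1 and Eya2 proteins bridged by glutathione donor and nickel acceptor beads; after a one-hour incubation at 37 °C without light, AlphaScreen emission is recorded.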
TDP1 inh = qHTS Assay for Inhibitors of Tyrosyl-DNA Phosphodiesterase (TDP1). Tyrosyl-DNA phosphodiesterase 1 (Homo sapiens), Q9NUW8. recombinant TDP1, AlphaScreen DNA substrate cleavage. Potency, µM (top dose mostly 130 µM), hits mostly inhibitors. actives 0.28% (n = 350,000); further: nearly all actives have a fitted effect of over 40% in size
Target sequence (Q9NUW8 whole entry, looked up): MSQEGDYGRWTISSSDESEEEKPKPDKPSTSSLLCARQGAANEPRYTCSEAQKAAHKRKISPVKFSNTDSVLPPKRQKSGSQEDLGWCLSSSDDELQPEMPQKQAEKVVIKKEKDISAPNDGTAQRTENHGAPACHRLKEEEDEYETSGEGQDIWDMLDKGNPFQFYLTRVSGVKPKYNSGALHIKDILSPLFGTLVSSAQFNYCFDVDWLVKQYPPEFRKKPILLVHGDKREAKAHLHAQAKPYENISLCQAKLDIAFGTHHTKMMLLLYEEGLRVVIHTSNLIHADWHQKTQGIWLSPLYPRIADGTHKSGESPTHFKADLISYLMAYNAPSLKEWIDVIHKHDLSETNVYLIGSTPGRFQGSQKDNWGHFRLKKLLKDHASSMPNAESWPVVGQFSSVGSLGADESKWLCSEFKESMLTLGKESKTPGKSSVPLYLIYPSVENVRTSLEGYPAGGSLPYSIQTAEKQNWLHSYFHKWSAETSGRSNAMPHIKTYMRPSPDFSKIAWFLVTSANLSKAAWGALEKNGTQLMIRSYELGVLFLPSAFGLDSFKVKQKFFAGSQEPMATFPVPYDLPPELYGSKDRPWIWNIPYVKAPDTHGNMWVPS
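Here, a 5' biotin and 3' phosphotyrosine-FITC DNA oligonucleotide reports Tdp1 activity: intact substrate bridges AlphaScreen beads, while cleavage leaves a 3' phosphate and drops signal. All incubations at room temperature.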
DT40 TDP1 CPT = qHTS for Inhibitors of human tyrosyl-DNA phosphodiesterase 1 (TDP1): qHTS in cells in presence of CPT. chicken DT40 Tdp1-/-;hTDP1 cells + 20 nM CPT, ATP luminescence, 48 h. Potency, µM (top dose mostly 46.2 µM), actives largely listed as inhibitors. actives 12% (n = 420,000); further: nearly all actives have a fitted effect of over 55% in size
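Chicken DT40 Tdp1-/- cells complemented with human TDP1, 400 cells/well, exposed to compounds plus 20 nM camptothecin for at least 48 h at 37 C; viability read as ATP content by CellTiter-Glo luminescence.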
Large screens that a line does not name were inactive. Unless noted, the call rests on the fitted dose curve; in most records, active means well fitted curve in the direction sought with a large enough effect; inconclusive means small, poorly fitted or top-dose-only effect, or another doubt; inactive means no such curve, though single readings can be large; an effect the other way counts as inactive or inconclusive.

CCNc1ncc2nc(C)c(=O)n(Cc3ccc(F)cc3)c2n1	none (no result: CtBP-E1A blk, IL1B secr inh, Six1-Eya2 inh, TDP1 inh)
O=C(c1c(F)cccc1F)N(Cc1ccccn1)C1CCCC1	TDP1 cell noCPT 4.61µM, DT40 TDP1 CPT 18.4µM
Cc1cccc(C)c1NC(=O)C(c1ccc(Cl)cc1Cl)N1CCCCC1 (stereo not drawn)	IL1B secr inh inconclusive, TDP1 cell noCPT 29µM, DT40 TDP1 CPT 18µM
NC(Cc1ccc(F)cc1)c1csc(Nc2cc(NCc3ccco3)ncn2)n1 (stereo not drawn)	CtBP-E1A blk -76.3, IL1B secr inh -54.7, TDP1 cell noCPT 20.6µM, Six1-Eya2 inh inconclusive, DT40 TDP1 CPT 23.1µM (no result: TDP1 inh)
c1ccc2c(NCC3CCCO3)nc(N3CCOCC3)nc2c1 (stereo not drawn)	none
CC(=O)Nc1ccc(S(=O)(=O)/N=C2\SCCN2S(=O)(=O)c2ccc(NC(C)=O)cc2)cc1	none
CCOc1ccc(S(=O)(=O)NCCc2c(C)[nH]c3c(Cl)cccc23)cc1C	TDP1 cell noCPT inconclusive, DT40 TDP1 CPT 23µM (no result: CtBP-E1A blk, IL1B secr inh, Six1-Eya2 inh)
Cc1ccc(Cn2cccc(NC(=O)c3ccco3)c2=O)cc1	none
S=C(Nc1ccc(Cl)cc1)Nc1cccc2cnccc12	IL1B secr inh inconclusive, TDP1 cell noCPT 23µM, DT40 TDP1 CPT inconclusive
Cc1cc(C)cc(NC(=O)C(c2ccccc2)N2CCCC2)c1 (stereo not drawn)	IL1B secr inh inconclusive, TDP1 cell noCPT 2.9µM, DT40 TDP1 CPT 3.7µM
CC1CCCN(c2ccc(C(=O)OCn3nnc4ccccc4c3=O)cc2[N+](=O)[O-])C1 (stereo not drawn)	TDP1 cell noCPT inconclusive, DT40 TDP1 CPT inconclusive
O=C(Nc1cccc(N2C(=O)C3C4C=CC(C4)C3C2=O)c1)c1cccs1 (stereo not drawn)	none
Cc1nn(-c2ccccc2)c2sc(C(=O)Nc3cccc(Cl)c3)cc12	TDP1 cell noCPT 23µM, DT40 TDP1 CPT inconclusive (no result: CtBP-E1A blk, IL1B secr inh, Six1-Eya2 inh, TDP1 inh)
CCOC(=O)c1c(C)n(-c2ccc(F)cc2)c2ccc(O)cc12	none (no result: TDP1 inh)
COc1ccc(Nc2nc(-c3cccs3)nc3ccccc23)c(OC)c1	TDP1 cell noCPT 13µM, DT40 TDP1 CPT 16µM
COc1ccc(CN2C[C@@H](CO)O[C@@H](n3cnc4c(NCCO)ncnc43)C2)cc1	DT40 TDP1 CPT inconclusive (no result: TDP1 inh)
COc1ccccc1/C=C1\SC(=S)N(CCC(=O)NNC(=O)c2ccccc2O)C1=O	TDP1 cell noCPT inconclusive, DT40 TDP1 CPT inconclusive
COc1ccc(N2CC(c3nc(-c4cc(OC)c(OC)c(OC)c4)no3)CC2=O)cc1Cl (stereo not drawn)	TDP1 cell noCPT 16µM, DT40 TDP1 CPT inconclusive (no result: CtBP-E1A blk, IL1B secr inh, Six1-Eya2 inh)
O=C1CC(c2nc(-c3ccccc3)no2)CN1c1ccc2c(c1)OCCO2 (stereo not drawn)	none (no result: CtBP-E1A blk, IL1B secr inh, Six1-Eya2 inh)
COc1ccc(C(=O)N2CCCCC2c2cc(C(=O)Nc3cccc(C#N)c3)no2)cc1 (stereo not drawn)	TDP1 cell noCPT inconclusive, DT40 TDP1 CPT 23.1µM (no result: TDP1 inh)
O=c1oc2c(O)c(O)cc3c(=O)oc4c(O)c(O)cc1c4c23	IL1B secr inh -51.1, Six1-Eya2 inh -74.5, TDP1 inh 0.1µM, DT40 TDP1 CPT inconclusive
CNS(=O)(=O)c1cccc(C(=O)OCC(=O)c2cc3ccccc3o2)c1	TDP1 cell noCPT inconclusive, DT40 TDP1 CPT inconclusive
COc1cccc(Nc2ncc(C(=O)O)c3ccccc23)c1	none
CC1CCCN(c2ccc(C(=O)NCc3ccc4c(c3)OCO4)cc2[N+](=O)[O-])C1 (stereo not drawn)	TDP1 cell noCPT inconclusive, Six1-Eya2 inh inconclusive, DT40 TDP1 CPT inconclusive
CC(C)c1cc(C(=O)N2CCCC(N3CCN(c4ccc(F)cc4)CC3)C2)n(C)n1 (stereo not drawn)	TDP1 cell noCPT inconclusive, DT40 TDP1 CPT 16µM (no result: TDP1 inh)
CCN(CC)c1ccc2cc(C(=O)Nc3cccnc3N3CCOCC3)c(=O)oc2c1	none (no result: CtBP-E1A blk, IL1B secr inh, TDP1 cell noCPT, Six1-Eya2 inh, DT40 TDP1 CPT)
CCCc1nc2c3ccccc3ccn2c1Cc1cccc(Cl)c1	TDP1 cell noCPT inconclusive, DT40 TDP1 CPT inconclusive (no result: TDP1 inh)
COC(=O)C1CCN(Cc2ccc(OCCCN3CCN(c4ccc([N+](=O)[O-])cc4)CC3)cc2)CC1	TDP1 cell noCPT 10.3µM, Six1-Eya2 inh inconclusive, DT40 TDP1 CPT 7.31µM
